The campaign covered roughly 52,000 compounds. About 4,300 (8.3%) were called active. Many of the other results were omitted from the sample, so actives are more common in it than they were. Values without a mark were called inactive. No stated cut-off is given here; in the data, active means survival mostly below about 52% (no sharp cut-off); inactive means mostly above about 56%.

The test deals with DeltatarO mutant. Description: S. aureus survival, RN4220 and DeltatarO strains – OD600, teichoic acid synthesis inhibitors, primary screen (AID 463173). As to conditions: S. aureus RN4220 wild type/DeltatarO growth, OD600, 18 h, stronger effect = lower value, screened at 18.75 µg/mL (by protocol).
Consider `Cc1nc2c3ccccc3nc(NNC(=O)CCC(=O)N3CCN(c4cccc(Cl)c4)CC3)n2n1`, for which the survival was 107%. For `Cc1cc(F)ccc1-n1nnc(C(N)=O)c1C` the value was 76%; for `COc1ccc(N2CCN(S(=O)(=O)c3csc(C(N)=O)c3)CC2)cc1`, 90%. For `Cc1oc(-c2ccccc2Cl)nc1CS(=O)(=O)CC(=O)NC(C)CCc1ccccc1` (stereo not drawn) the value was 76%; for `O=c1n(Cc2ccc(F)cc2)c2ccccc2c2nc(-c3ccccc3)nn12`, 86%. For `Cc1ccc2[nH]c(C)c(CCNC(=O)c3cc4cc(Br)ccc4oc3=O)c2c1` the value was 37% (active); for `CCOC(=O)c1c(C)n(C(=O)c2ccco2)c(=O)n1C(=O)c1ccco1`, 73%; for `CCOc1ccc(S(=O)(=O)Nc2nc3ccccc3nc2Nc2ccc(OC)cc2)cc1`, 68%. Take `CC(=O)c1ccc(NC(=O)Cn2c(=O)cc(C)c3c(C)nn(-c4cccc(F)c4)c32)cc1`: the survival was 81%. As to `Cc1cc(Nc2ccccc2F)n2nc(-c3ccccc3)nc2n1`, the survival was 47%. For `Cc1cc(C)c2c(n1)nn1c(C)c(CCC(=O)NCc3ccc(Cl)cc3)c(C)nc21` the value was 80%; for `CCOC(=O)c1cc2c(=O)n3ccccc3nc2n(Cc2ccco2)c1=NC(=O)c1cccc(F)c1`, 17% (active).

`COC(=O)CN1C(=O)CSc2ccc(S(=O)(=O)Nc3cc(C)ccc3C)cc21`: the survival is 25% (active). For the molecule `CCCCc1nn2c(=O)cc(CN(CC)c3ccccc3)nc2s1`, the survival is 73%. For `CCCCNC(=O)C1(NC(=O)Nc2ccccc2)CCCCC1` the value was 74%; for `COc1cccc2c1Oc1nc(-c3ccccc3)nc(SCC(=O)Nc3ccccc3)c1C2`, 81%.

Turning to `CCN(CCCNC(=O)Cn1ncc2c([nH]c3ccc(C)cc32)c1=O)c1ccccc1`, the survival was 115%. For `CCOc1cc(C2c3c(-c4cc(C)ccc4O)n[nH]c3C(=O)N2CCCOC(C)C)ccc1O` (stereo not drawn), the survival was 90%. Consider `CCOc1ccc2c(c1)c(=O)c(S(=O)(=O)c1ccc(C)cc1)cn2CC(=O)Nc1ccc(C)cc1`, for which the survival is 66%. As to `CCc1ccc(C2C(C#N)=C(N)Oc3cc(N)ccc32)cc1` (stereo not drawn), the survival was 102%. Take `CCS(=O)(=O)N1CCc2cc(C(=O)NCc3ccc(OC)cc3)ccc21`: the survival was 89%. For `Cc1cc(NC(=O)CCNS(=O)(=O)c2ccc3c(c2)CCCC(=O)N3)ccc1Br` the value was 76%; for `Cc1ccc(C(=O)Nc2nnc(S(=O)(=O)N3CCCCCC3)s2)cc1`, 79%. Turning to `Cc1c(C(=O)Nc2ccc(Br)cc2F)oc2ccc(S(=O)(=O)N3CCCCC3)cc12`, the survival is 78%. For `CCn1c(=O)cc(OCC(=O)Nc2cc(Cl)c(OC)cc2OC)c2ccccc21` the value was 69%. For `COc1ccc(N2CCN(CCCNC(=O)c3sc4ncccc4c3-n3cccc3)CC2)cc1` the value was 101%; for `COc1cc(NC(=O)c2cc3ccccn3n2)cc(OC)c1OC`, 69%. For `O=C(NCCc1ccccc1)c1ccc(CSc2nc3ccncc3n2Cc2ccccc2)cc1` the value was 73%; for `CCc1ccc(NC(=O)Cn2c(-c3cncs3)nc3ccccc32)cc1`, 59%.

Turning to `CC1CCc2c(sc(NC(=O)COc3ccccc3C(C)(C)C)c2C#N)C1` (stereo not drawn), the survival was 67%. For `COc1ccc(NS(=O)(=O)c2ccc3c(c2)CCN3C(=O)C2CC2)cc1OC` the value was 86%; for `Cc1[nH]n2c(=O)cc(-c3ccc(Cl)cc3)nc2c1-c1ccccc1`, 3% (active); for `CCCOc1ccc(NC(=O)CC2C(=O)N(c3ccc(C)cc3)C(=O)N2C(C)C)cc1` (stereo not drawn), 128%. For `COc1ccc(CCNC(=O)CCc2c(C)nc3cc(-c4ccccc4OC)nn3c2C)c(OC)c1` the value was 54% (active). Turning to `COc1ccc(Cl)cc1NC(=O)CSc1nc(-c2ccco2)cc(C(F)(F)F)n1`, the survival is 31% (active). As to `O=C1CN(C(=O)Cc2ccccc2)C(c2ccc(F)cc2)c2cc(Br)ccc2N1` (stereo not drawn), the survival is 61%. For `O=C(Cn1ccn(-c2ccc(F)c(F)c2)c(=O)c1=O)NCc1ccccc1` the value was 62%. For `O=C(COCc1cc(-c2ccco2)on1)Nc1cccc(Cl)c1Cl` the value was 32% (active); for `O=C(Oc1ccccc1-c1nc(-c2ccccc2)no1)c1ccccc1`, 85%. For `CC1N=C2c3ccccc3N=C(SCC(=O)NCCc3ccccc3)N2C1=O` (stereo not drawn) the value was 52% (active); for `O=C(NCc1ccncc1)C1CCN(C(=O)c2cccc(Cl)c2)CC1`, 74%; for `N#Cc1c(-n2ncnc2-c2ccc(Br)cc2)sc2c1CCCCC2`, 2% (active).

With `COc1ccc(C(=O)N2CC(C)CC(C)C2)cc1` (stereo not drawn), the survival was 98%. With `CCOc1ccc(-c2nonc2NC(=O)c2oc3ccc(Br)cc3c2C)cc1`, the survival was 50%.

For the molecule `COc1cc2c(cc1NC(=O)COc1ccc(Cl)cc1)oc1ccccc12`, the survival was 46% (active). Regarding `COc1ccc2c(c1)-c1nc(NC(=O)c3cccc(Br)c3)sc1CC2`, the survival was 51%. For `COc1cc(C2CC(=O)c3c([nH]c(C(=O)OCC4CCCCC4)c3C)C2)cc(OC)c1OC` (stereo not drawn), the survival was 82%.

For the molecule `Cc1cccc(Nc2cc(C)nc3nc(Cc4ccc(Cl)cc4)nn23)c1`, the survival was 36% (active). For `COCCN(Cc1ccco1)C(=O)c1cc2c(Cl)nc3ccc(C)cc3c2s1` the value was 92%. For `Cc1cc(-c2ccc(C)c(S(=O)(=O)NCCc3ccc(S(N)(=O)=O)cc3)c2)on1` the value was 92%. For `Cc1nn(-c2ccccc2)c2sc(C(=O)Nc3ccc(Br)cc3)cc12` the value was 26% (active); for `COc1ccc(Cn2ccnc2SCC(=O)Nc2nc3ccccc3s2)cc1`, 84%; for `CCCOc1ccc(-c2nc3ccccc3c(=O)o2)cc1`, 64%. In the case of `COC(=O)c1sccc1S(=O)(=O)N1CCN(c2ccccc2OC)CC1`, the survival was 74%. `COC(=O)c1cc2oc3ccccc3c2n1Cc1ccccc1Cl`: the survival is 72%.

As for `COc1ccc(C(C(=O)NCc2cccs2)N(Cc2ccco2)C(=O)Cn2nnc(-c3cccs3)n2)cc1` (stereo not drawn), the survival is 93%. For `Cc1ccccc1C(=O)Nc1nnc(S(=O)(=O)N(C)Cc2ccccc2)s1` the value was 75%. Consider `O=C(CSc1c2c(nc3ccc(Cl)cc13)CCCC2)N1CCN(c2cccc(Cl)c2)CC1`, for which the survival is 51% (active). For `CCOC(=O)CC1c2cc(OCC)c(OCC)cc2CCN1C(=O)Nc1cccc(Cl)c1` (stereo not drawn) the value was 41% (active); for `Cc1ccc(C(C)C)c(OCC(=O)Nc2cc(-c3nc4ccccc4[nH]3)ccc2C)c1`, 71%; for `O=C(CN1C(=O)C2(SCC(=O)N2c2cccc(Cl)c2)c2ccccc21)NC1CCCCC1` (stereo not drawn), 86%.

Regarding `COc1ccc(C(=O)N(Cc2ccco2)Cc2ccco2)cc1`, the survival is 58%. For `CCN(CC)S(=O)(=O)c1nnc(NC(=O)COc2ccc(C)cc2)s1` the value was 88%; for `COc1ccc(-c2nc3sc(CCNC(=O)c4ccccc4C)c(C)n3n2)cc1`, 77%. For `Cc1ccc(C2=NN(CC(=O)NCCCN(CC(C)C)CC(C)C)C(=O)CC2)cc1` the value was 83%; for `CCn1ccc2c(OCC(=O)Nc3ccc(OC)cc3OC)cccc2c1=O`, 20% (active). For `CCOc1ccccc1CNC(=O)C1CCN(c2nc3ccccc3nc2C(F)(F)F)CC1` the value was 69%; for `COCCc1nn2c(=O)cc(COC(=O)c3ccco3)nc2s1`, 92%; for `COC(=O)CSc1ncc2c(n1)-c1ccccc1N(Cc1ccc(Cl)cc1)S2(=O)=O`, 69%. For the molecule `COc1ccccc1NC(=O)c1sc2cccc(Cl)c2c1Cl`, the survival was 64%. For `Cc1ccc2cc(C(c3nnnn3C3CCCC3)N3CCCc4ccccc43)c(=O)[nH]c2c1` (stereo not drawn) the value was 97%; for `Cc1cccc(C)c1OCC(=O)N1CCC(c2nc3ccccc3o2)CC1`, 86%; for `CNC(=O)C1CCN(C(=O)N2CC(C)Oc3ccc(Cl)cc32)CC1` (stereo not drawn), 59%. For `O=C(Nc1cccc(C(F)(F)F)c1)c1cc2nc(-c3ccccc3)cc(C(F)(F)F)n2n1` the value was 60%; for `Cc1ccn2c(=O)cc(CSc3nnc(C)s3)nc2c1`, 77%; for `COc1ccc(NC(=O)Cn2cc(C(=O)C3CC3)c3ccccc32)cc1`, 88%. For `COc1ccc(C(C)C)cc1S(=O)(=O)NCCc1c(C)[nH]c2ccc(C)cc12` the value was 84%; for `CC(C)c1ccc2oc(-c3ccc(Cl)c(NC(=O)Cc4ccccc4)c3)nc2c1`, 116%; for `O=S(=O)(Nc1ccc2nc[nH]c2c1)c1ccccc1`, 95%.

Regarding `CCS(=O)(=O)N1CCCc2cc(C(=O)Nc3cccc(C(C)=O)c3)ccc21`, the survival was 89%. For `CN(C)S(=O)(=O)c1ccc2c(c1)nnn2CCNC(=O)Nc1ccc(Br)cc1` the value was 83%; for `CCCCCNS(=O)(=O)c1ccc(N2CCCCS2(=O)=O)cc1`, 77%. For `CCc1cccc(NC(=O)Cn2c(C(=O)OC)cc3occc32)c1` the value was 92%; for `CC(C(=O)Nc1ccccc1C(F)(F)F)n1nnc2sc3c(c2c1=O)CCCC3` (stereo not drawn), 81%. In the case of `CCOc1ccc(-c2nnc(SCC(=O)Oc3ccccc3)o2)cc1`, the survival is 71%. Regarding `COc1cccc(CCNC(=O)c2c(O)nc3ccccn3c2=O)c1`, the survival is 48% (active). Take `CCc1ccc(CNC(=O)Cn2nc(C)c3c(C)n(-c4ccc(C)cc4)nc3c2=O)cc1`: the survival is 79%. With `CCc1cccc(C)c1NC(=O)CSc1nc2ccccc2nc1N1CCOCC1`, the survival is 81%. For `CCOC(=O)c1nnn(C(CC)C(=O)Nc2c(C)cccc2C)c1C(=O)OCC` (stereo not drawn) the value was 100%; for `CN(C)C(=O)c1ccc2c(c1)N(CC(=O)NCc1ccc(F)cc1)C(=O)C1CCCCN21` (stereo not drawn), 74%; for `O=C(CS(=O)(=O)c1cccc2nsnc12)Nc1ccc(F)cc1`, 97%.

Regarding `COc1ccc(Cc2nnc(SCC(=O)N3CCCC3)o2)cc1`, the survival was 83%. For `CCN(c1cccc(C)c1)S(=O)(=O)c1cc(Br)cc2c1N(C(C)=O)C(C)C2` (stereo not drawn) the value was 51% (active).

For the origin of these results see PubChem BioAssay AID463173 (ICCB-Longwood Screening Facility, Harvard Medical School, 2010).
